PubChem BioAssay AID1159580 (chemical genetic matrix, 2015)
“And” between values parts separate entries of the source, which are not always exact repeats. Equal values may be shown once. About 2,000 (36%) of roughly 5,500 compounds were called active. About 18% were inconclusive and are not listed. This is one part of the list. A number with no mark means an inactive call. Rule as the data show it: active = normalized growth mostly below about 0.91 (no sharp cut-off); inconclusive = no clear call, values can overlap the other calls; inactive = mostly above about 0.92.

Test: chemical genetic growth profiling, strain panel (AID 1159580);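 also: tested at 20 µM; growth read once vehicle control cultures reached saturation at 30 °C; 1 = growth at the plate median or of vehicle wells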
Settings: S. cerevisiae deletion strains, growth OD

Work on O=C(O)CCCc1ccc(N(CCCl)CCCl)cc1 yielded a normalized growth (locus YKL009W, strain mrt4, stronger effect = lower value) of 0.92, a normalized growth (locus YKL068W, stronger effect = lower value) of 0.973 and a normalized growth (locus YKL085W, strain MDH1 (second series), stronger effect = lower value) of 0.942. It also gave a normalized growth (locus YKL085W, strain MDH1, stronger effect = lower value) of 0.942, a normalized growth (locus YKL160W, strain elf1, stronger effect = lower value) of 0.927 and a normalized growth (locus YKR001C, strain vps1, stronger effect = lower value) of 0.985. The normalized growth (locus YKR026C, strain gcn3, stronger effect = lower value) was 0.971, the normalized growth (locus YKR091W, strain srl3, stronger effect = lower value) was 0.962 and the normalized growth (locus YLL001W, strain dnm1, stronger effect = lower value) was 1.01. It also gave a normalized growth (locus YLL026W, stronger effect = lower value) of 0.984, a normalized growth (locus YLL041C, strain sdh2, stronger effect = lower value) of 0.963 and a normalized growth (locus YLR027C, strain aat2, stronger effect = lower value) of 0.949. It also gave a normalized growth (locus YLR039C, strain RIC1, stronger effect = lower value) of 0.974, a normalized growth (locus YLR058C, strain SHM2, stronger effect = lower value) of 0.977 and a normalized growth (locus YLR102C, strain apc9, stronger effect = lower value) of 0.987. For the same compound, the normalized growth (locus YLR113W, strain HOG1, stronger effect = lower value) was 0.838 (active), the normalized growth (locus YLR221C, strain rsa3, stronger effect = lower value) was 1.03 and the normalized growth (locus YLR258W, strain gsy2, stronger effect = lower value) was 0.96. It also gave a normalized growth (locus YLR262C, strain YPT6 (second series), stronger effect = lower value) of 0.987, a normalized growth (locus YLR262C, strain YPT6, stronger effect = lower value) of 0.915 and a normalized growth (locus YLR268W, strain sec22, stronger effect = lower value) of 0.981. It also gave a normalized growth (locus YLR320W, strain mms22, stronger effect = lower value) of 0.993, a normalized growth (locus YLR330W, strain CHS5, stronger effect = lower value) of 0.985 and a normalized growth (locus YLR342W, strain FKS1 (second series), stronger effect = lower value) of 0.96. For the same compound, the normalized growth (locus YLR342W, strain FKS1, stronger effect = lower value) was 0.99, the normalized growth (locus YLR357W, strain rsc2, stronger effect = lower value) was 0.948 and the normalized growth (locus YLR370C, strain arc18, stronger effect = lower value) was 0.959. It also gave a normalized growth (locus YLR371W, strain rom2, stronger effect = lower value) of 0.992, a normalized growth (locus YLR384C, strain iki3, stronger effect = lower value) of 0.979 and a normalized growth (locus YLR418C, strain cdc73, stronger effect = lower value) of 1.03. It also gave a normalized growth (locus YML016C, strain PPZ1, stronger effect = lower value) of 0.984, a normalized growth (locus YML032C, strain rad52, stronger effect = lower value) of 0.944 and a normalized growth (locus YML120C, strain ndi1, stronger effect = lower value) of 0.987. For the same compound, the normalized growth (locus YML124C, strain tub3, stronger effect = lower value) was 0.989, the normalized growth (locus YMR058W, strain fet3, stronger effect = lower value) was 0.979 and the normalized growth (locus YMR078C, strain ctf18, stronger effect = lower value) was 0.972. For the same compound, the normalized growth (locus YMR125W, strain sto1, stronger effect = lower value) was 0.945, the normalized growth (locus YMR129W, stronger effect = lower value) was 0.969 and the normalized growth (locus YMR205C, strain PFK2, stronger effect = lower value) was 0.992. The normalized growth (locus YMR223W, strain ubp8, stronger effect = lower value) was 1.01, the normalized growth (locus YMR231W, strain pep5, stronger effect = lower value) was 0.981 and the normalized growth (locus YMR307W, strain GAS1, stronger effect = lower value) was 0.922 and 0.985. For the same compound, the normalized growth (locus YNL067W, strain RPL9B, stronger effect = lower value) was 1.02, the normalized growth (locus YNL071W, strain lat1, stronger effect = lower value) was 0.964 and the normalized growth (locus YNL153C, strain GIM3, stronger effect = lower value) was 1.01.
